Results reported in PubChem BioAssay (NCI).
This is part of a sample that, as a whole, favours compounds with a hit. Of some 83,000 tested, about 20% had one in any assay.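 48-hour exposure, single concentration, 96-well plates; percent growth endpoint where 0 means no net growth. Active: below 10.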 Activity calls are given as the source filed them.

What follows are compounds tested on SNB-19 CNS (assay: NCI-60 one-dose screen, 48 h (100 = growth as untreated, 0 = no growth, -100 = all killed)). Details: 10 µM unless noted.

Structure (SMILES)	growth
CCc1ccc(OCc2ccccc2C(=O)Nc2ccc3nc(C)cc(N)c3c2)cc1	-80.6% (active)
Nc1cccc(C(=O)Nc2ccc3c(O)c(N=Nc4ccc(N=Nc5ccc(S(=O)(=O)O)cc5)cc4)c(S(=O)(=O)O)cc3c2)c1	106% (inactive)
COc1cc(NCC(=O)Nc2cc(Nc3cccc(C(F)(F)F)c3)ncn2)c(Cl)c(OC)c1Cl	99.9% (inactive)
CC1CCCN(CCCCCOc2ccc3oc4ccccc4c(=O)c3c2)C1 (centres undefined)	83.6% (inactive)
CCCn1c(N)c(C(N)=O)sc1=S	97.2% (inactive)
CCOC(=O)c1sc(/N=C2\NC(=O)/C(=C/c3ccc(N4CCN(C)CC4)cc3)S2)nc1C	104% (inactive)
CN(C)C1=NCCN1	111% (inactive)
CCOC(=O)c1ccc(Nc2ncnc3ccc(NC(=O)c4ccccc4)cc23)cc1	99.9% (inactive)
N#CC1C(c2ccc(Cl)cc2)=Nc2c(c(-c3ccccc3)nn2-c2ccccc2)C12C(=O)Nc1ccc(Cl)cc12 (centres undefined)	24.1% (inactive)
C#C[C@@]1(O)[C@@H](CO)O[C@@H](n2ccc3c(N)ncnc32)[C@@H]1O	7.29% (active)
CN(C)CCCn1c2c(c3cc(-c4cccc(S(N)(=O)=O)c4)ccc3c1=O)C(=O)c1ccccc1-2	64.8% (inactive)
C=C1C(=O)O[C@H]2[C@H]1CC/C(COC(=O)/C=C/c1cccnc1)=C\CC[C@@]1(C)O[C@@H]21	75.2% (inactive)
C#C[C@@]1(O)[C@@H](CO)O[C@@H](n2cc(Cl)c3c(N)ncnc32)[C@@H]1O	2.86% (active)
CCOc1ccc(C2N(c3cc(OC)c(OC)c(OC)c3)C(=O)C2(F)F)cc1 (centres undefined)	54.1% (inactive)
O=C1C(Cl)=C(NCCCN(CCCNC2=C(Cl)C(=O)c3ccccc3C2=O)C2=C(Cl)C(=O)c3ccccc3C2=O)C(=O)c2ccccc21	72.9% (inactive)
COc1ccc(-c2nc(C#N)c(NCC(c3ccc(Cl)cc3)N3CCCCC3)o2)cc1 (centres undefined)	113% (inactive)
Cc1nc2sc(C(=O)Nc3ccccc3)c(N)c2cc1C(C)O (centres undefined)	24.3% (inactive)

Structure (SMILES)	growth
O=C1CCC23OC(c4ccccc4N12)C(O)C(O)C3O (centres undefined)	101% (inactive)
C=C1C(=O)O[C@H]2[C@H]1CC/C(COC(=O)CCCCC(=O)OC/C1=C/CC[C@@]3(C)O[C@H]3[C@H]3OC(=O)C(=C)[C@@H]3CC1)=C\CC[C@@]1(C)O[C@@H]21	89.9% (inactive)
CC[C@]12C=CCN3CC[C@@]4(c5cc(NC(=O)CCC(=O)O[C@H]6CC[C@H]7[C@@H]8CC[C@H]9CC(=O)CC[C@]9(C)[C@H]8CC[C@]67C)c(OC)cc5N(C)[C@H]4[C@@](O)(C(=O)OC)[C@@H]1OC(C)=O)[C@@H]32	84.7% (inactive)
N#CC(C#N)=C1NC(c2ccccc2)=C(c2ccccc2)C(c2ccccc2Cl)=C1C#N	106% (inactive)
CCCCCCCCCCCCCC1=NCC[N+]1(CCO)Cc1ccccc1 (centres undefined)	-82.1% (active)
Cc1cc(C)n(-c2nc(-c3cccs3)c(C#N)c(=O)[nH]2)n1	96.3% (inactive)
COc1ccc(C2C(c3ccccc3)C(=O)N2c2cc(OC)c(OC)c(OC)c2)cc1I (centres undefined)	33.4% (inactive)
CC(C)(C)c1ccc2oc(=O)n(SC(Cl)(Cl)Cl)c2c1	112% (inactive)
CCOC(=O)c1c(C)nc2c(c1N)/C(=C/c1ccccn1)C(=O)N2Cc1ccccc1	0.719% (active)
O=C(Nc1cccc(-c2cccc(F)c2)c1)C1CCN(Cc2cccc3cccnc23)CC1	77% (inactive)
COc1ccc(C(C)c2cc(OC)c(OC)c(OC)c2)cc1 (centres undefined)	34.1% (inactive)
Cc1ccc(SC2c3ccc(C)cc3Oc3nc(N)c(C#N)c(N)c32)cc1 (centres undefined)	109% (inactive)
COC(=O)/C=C/c1cc(OC)c2c(c1)[C@@H](C(=O)OC)[C@H](c1ccc(OC)c(OC)c1)O2	35% (inactive)
C#CCN(CCCOc1ccc(Cl)cc1Cl)CCCSC(=O)CCCCCN1/C(=C\C=C2/CCCC(/C=C/C3=[N+](CCCCCC(=O)[O-])c4ccccc4C3(C)C)=C2Cl)C(C)(C)c2ccccc21	14.7% (inactive)
O=C1NCc2ccc3c(-c4cccc(Cl)c4)c[nH]c3c21	28.6% (inactive)
O=C(/C(=C\c1c(-c2ccccc2)[nH]c2ccccc12)S(=O)(=O)c1ccccc1)c1ccccc1	73.8% (inactive)
N#Cc1c(-c2ccc(F)cc2)nc(N=Nc2c(O)[nH]c3ccccc23)nc1N1CCOCC1	70.1% (inactive)
